Of roughly 8,800 targets only a part is listed; those with a hit were picked by preference. About 0.5% of all pairs of compound and target were hits.
compound: c1cn2cc(-c3ccc4cn[nH]c4c3)nc(Nc3ccc(N4CCOCC4)cc3)c2n1 [entospletinib]; experiment: log2 fold change, soluble protein after heating vs DMSO (PISA); higher = thermal stabilisation; K562 lysate, 10 uM; active = over 0.2 and 3.5 SD of the protein, either way, in both replicates (recomputed)
Outline: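 A 30 min treatment with 10 μM compound was applied to crude K562 extract at 1 mg/mL protein in PBS pH 7.4 with 1 mM MgCl2. Heating for 3 min spanned 48°C-58°C, after which aliquots were pooled, adjusted to 0.5% NP-40 at 4°C and spun at 21,000xg for 90 min. TMTpro 16plex LC-MS/MS of the supernatant, with channel sums equalised, gave values recorded as log-two fold change in thermal stability against solvent controls, from duplicates.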

UniProt Q9UJZ1, sequence (Q9UJZ1 whole entry, looked up): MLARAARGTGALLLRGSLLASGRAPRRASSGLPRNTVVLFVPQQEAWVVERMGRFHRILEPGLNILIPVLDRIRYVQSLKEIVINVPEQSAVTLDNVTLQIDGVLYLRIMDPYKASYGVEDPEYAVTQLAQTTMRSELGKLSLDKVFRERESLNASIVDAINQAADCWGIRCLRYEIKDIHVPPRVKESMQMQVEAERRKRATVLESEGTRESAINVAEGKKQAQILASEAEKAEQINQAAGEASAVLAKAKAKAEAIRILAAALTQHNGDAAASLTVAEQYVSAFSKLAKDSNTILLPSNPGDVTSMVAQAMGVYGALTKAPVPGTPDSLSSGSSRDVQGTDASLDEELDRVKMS
UniProt O95926, sequence (O95926 whole entry, looked up): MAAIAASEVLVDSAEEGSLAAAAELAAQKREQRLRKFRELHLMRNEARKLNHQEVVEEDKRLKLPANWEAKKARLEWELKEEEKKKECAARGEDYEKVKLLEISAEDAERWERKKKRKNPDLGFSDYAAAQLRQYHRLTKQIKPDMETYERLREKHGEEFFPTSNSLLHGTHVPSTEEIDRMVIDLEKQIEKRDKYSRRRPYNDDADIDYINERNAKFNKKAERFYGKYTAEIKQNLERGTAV
UniProt Q96Q15, sequence (Q96Q15 whole entry, looked up): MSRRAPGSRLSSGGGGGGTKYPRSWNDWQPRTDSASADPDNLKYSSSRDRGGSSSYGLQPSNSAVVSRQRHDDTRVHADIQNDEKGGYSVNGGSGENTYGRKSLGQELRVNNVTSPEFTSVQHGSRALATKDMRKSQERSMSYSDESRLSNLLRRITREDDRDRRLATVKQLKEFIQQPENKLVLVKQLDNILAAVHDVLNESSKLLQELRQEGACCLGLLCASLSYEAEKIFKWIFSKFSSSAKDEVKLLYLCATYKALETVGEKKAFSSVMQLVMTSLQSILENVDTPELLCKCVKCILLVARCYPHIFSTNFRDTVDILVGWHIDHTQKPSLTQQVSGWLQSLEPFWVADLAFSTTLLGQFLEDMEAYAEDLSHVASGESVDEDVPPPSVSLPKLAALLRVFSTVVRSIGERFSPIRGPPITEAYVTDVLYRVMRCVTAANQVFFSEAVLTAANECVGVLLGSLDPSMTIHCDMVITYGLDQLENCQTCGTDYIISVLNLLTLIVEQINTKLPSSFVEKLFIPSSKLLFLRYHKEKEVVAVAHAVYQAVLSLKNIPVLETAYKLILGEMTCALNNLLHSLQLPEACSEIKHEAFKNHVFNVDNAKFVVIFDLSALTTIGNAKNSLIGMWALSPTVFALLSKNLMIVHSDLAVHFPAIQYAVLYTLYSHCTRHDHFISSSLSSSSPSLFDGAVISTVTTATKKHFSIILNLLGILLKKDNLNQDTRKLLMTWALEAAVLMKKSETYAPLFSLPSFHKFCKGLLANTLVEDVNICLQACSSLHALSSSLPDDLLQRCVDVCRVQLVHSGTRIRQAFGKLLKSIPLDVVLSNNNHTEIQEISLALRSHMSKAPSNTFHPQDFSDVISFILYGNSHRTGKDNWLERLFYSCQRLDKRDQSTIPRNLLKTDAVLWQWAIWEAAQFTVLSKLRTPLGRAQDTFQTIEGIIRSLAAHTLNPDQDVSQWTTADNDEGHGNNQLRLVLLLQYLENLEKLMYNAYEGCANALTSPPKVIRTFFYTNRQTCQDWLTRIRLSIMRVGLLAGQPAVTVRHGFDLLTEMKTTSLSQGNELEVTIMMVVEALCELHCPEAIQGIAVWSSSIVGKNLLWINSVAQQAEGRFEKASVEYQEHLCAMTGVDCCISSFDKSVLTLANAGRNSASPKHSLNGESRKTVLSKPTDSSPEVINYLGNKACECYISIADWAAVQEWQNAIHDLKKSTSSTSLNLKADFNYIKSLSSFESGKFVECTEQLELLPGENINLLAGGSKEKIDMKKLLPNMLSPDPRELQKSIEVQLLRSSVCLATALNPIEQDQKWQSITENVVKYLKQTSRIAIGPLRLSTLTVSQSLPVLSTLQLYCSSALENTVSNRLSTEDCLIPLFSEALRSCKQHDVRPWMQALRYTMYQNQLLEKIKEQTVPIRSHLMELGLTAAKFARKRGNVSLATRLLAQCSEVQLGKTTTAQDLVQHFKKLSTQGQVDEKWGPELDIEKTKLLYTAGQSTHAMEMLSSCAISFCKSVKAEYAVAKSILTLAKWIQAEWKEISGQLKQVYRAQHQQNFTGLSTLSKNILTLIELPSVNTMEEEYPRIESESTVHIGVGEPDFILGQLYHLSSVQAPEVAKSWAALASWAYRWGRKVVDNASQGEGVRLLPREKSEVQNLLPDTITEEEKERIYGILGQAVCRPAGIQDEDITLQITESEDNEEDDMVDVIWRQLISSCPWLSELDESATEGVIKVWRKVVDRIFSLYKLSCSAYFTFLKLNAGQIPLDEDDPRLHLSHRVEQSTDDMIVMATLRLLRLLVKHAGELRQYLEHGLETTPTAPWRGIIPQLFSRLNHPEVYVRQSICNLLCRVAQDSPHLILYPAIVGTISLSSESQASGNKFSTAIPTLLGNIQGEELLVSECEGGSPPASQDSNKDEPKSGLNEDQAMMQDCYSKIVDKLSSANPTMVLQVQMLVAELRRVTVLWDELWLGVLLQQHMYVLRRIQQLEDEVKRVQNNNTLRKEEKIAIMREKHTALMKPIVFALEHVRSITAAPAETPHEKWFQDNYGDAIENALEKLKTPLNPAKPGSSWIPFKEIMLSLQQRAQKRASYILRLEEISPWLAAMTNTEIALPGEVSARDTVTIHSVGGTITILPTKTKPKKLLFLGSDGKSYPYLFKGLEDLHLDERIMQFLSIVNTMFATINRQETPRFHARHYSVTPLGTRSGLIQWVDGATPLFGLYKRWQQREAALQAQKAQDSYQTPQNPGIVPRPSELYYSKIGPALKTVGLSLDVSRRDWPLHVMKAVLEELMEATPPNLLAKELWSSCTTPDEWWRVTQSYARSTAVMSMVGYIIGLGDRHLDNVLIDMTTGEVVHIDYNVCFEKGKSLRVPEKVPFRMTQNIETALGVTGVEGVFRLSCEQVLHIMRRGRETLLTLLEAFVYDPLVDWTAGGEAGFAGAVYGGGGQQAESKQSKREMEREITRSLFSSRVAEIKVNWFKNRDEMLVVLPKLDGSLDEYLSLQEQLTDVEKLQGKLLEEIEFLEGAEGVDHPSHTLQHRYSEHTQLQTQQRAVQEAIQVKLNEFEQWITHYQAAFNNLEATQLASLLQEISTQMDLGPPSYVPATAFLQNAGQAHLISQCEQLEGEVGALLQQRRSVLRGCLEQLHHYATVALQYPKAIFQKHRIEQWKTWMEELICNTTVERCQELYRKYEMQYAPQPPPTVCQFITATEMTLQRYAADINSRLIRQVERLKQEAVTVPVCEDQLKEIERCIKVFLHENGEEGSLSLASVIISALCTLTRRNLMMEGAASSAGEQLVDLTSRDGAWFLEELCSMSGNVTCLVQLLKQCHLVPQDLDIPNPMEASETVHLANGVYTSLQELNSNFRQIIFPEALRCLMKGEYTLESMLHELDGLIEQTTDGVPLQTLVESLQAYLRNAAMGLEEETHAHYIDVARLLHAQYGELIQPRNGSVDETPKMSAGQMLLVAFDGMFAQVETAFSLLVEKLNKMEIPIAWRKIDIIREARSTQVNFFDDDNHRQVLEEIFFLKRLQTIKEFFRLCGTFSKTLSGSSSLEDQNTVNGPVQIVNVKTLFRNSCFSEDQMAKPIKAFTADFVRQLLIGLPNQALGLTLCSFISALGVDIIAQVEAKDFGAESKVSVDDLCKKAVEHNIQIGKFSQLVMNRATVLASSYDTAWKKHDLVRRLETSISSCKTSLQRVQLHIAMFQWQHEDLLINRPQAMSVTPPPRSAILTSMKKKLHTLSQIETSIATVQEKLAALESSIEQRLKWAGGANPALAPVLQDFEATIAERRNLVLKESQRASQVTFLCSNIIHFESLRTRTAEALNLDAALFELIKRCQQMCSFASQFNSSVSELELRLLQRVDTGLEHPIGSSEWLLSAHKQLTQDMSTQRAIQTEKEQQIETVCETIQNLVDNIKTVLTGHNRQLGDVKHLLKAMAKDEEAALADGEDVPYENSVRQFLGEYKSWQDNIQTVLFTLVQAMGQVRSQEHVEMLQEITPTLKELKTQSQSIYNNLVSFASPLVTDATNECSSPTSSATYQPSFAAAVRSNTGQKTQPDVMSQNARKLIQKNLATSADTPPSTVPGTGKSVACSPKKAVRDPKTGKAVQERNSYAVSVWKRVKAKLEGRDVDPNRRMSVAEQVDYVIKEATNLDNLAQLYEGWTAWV
UniProt Q14542, sequence (Q14542 whole entry, looked up): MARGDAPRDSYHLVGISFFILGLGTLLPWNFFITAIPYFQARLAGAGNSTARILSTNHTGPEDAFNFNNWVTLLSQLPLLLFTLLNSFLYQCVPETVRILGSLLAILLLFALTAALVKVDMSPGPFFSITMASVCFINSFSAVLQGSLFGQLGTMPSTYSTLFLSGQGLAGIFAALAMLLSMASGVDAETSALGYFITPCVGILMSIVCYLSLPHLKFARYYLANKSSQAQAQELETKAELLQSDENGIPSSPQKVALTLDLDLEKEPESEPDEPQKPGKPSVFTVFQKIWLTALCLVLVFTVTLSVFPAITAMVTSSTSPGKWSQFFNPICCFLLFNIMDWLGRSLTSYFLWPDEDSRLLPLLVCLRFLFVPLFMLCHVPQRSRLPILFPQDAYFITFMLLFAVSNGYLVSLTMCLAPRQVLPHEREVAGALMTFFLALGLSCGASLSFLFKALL
UniProt P05455, sequence (P05455 whole entry, looked up): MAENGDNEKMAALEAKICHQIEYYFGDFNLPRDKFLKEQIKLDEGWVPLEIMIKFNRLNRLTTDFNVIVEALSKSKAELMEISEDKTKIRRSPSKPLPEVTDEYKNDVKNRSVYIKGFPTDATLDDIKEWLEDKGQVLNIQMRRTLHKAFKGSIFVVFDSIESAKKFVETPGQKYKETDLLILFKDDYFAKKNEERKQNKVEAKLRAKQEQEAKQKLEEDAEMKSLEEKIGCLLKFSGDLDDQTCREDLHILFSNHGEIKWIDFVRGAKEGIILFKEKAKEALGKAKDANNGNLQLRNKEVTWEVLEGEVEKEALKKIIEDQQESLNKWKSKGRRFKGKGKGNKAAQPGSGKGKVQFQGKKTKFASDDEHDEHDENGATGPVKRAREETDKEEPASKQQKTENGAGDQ

log2 fold change, inactive:
SPNS1 (UniProt Q9H2V7) -0.045, SRM (UniProt P19623) 0.001, STOML2 (UniProt Q9UJZ1) 0.011, SFN (UniProt P31947) 0.045, SMC1B isoform 3 (UniProt Q8NDV3) 0.004, STK24 (UniProt B4DR80) 0.001, STAU1 (UniProt O95793) 0.009, SPATS2 (UniProt Q86XZ4) 0.176, SMC4 (UniProt Q9NTJ3) 0.009, STK38 (UniProt Q15208) 0, SMG6 (UniProt Q86US8) 0.024, SMARCA4 (UniProt P51532) -0.008, SSBP3 (UniProt Q9BWW4) 0.009, STAT2 (UniProt P52630) 0.011, STUB1 (UniProt Q9UNE7) 0.019, SHKBP1 (UniProt Q8TBC3) -0.218, SSB (UniProt P05455) 0.005, SMG7 (UniProt Q92540) 0.054, SMG1 (UniProt Q96Q15) -0.007, SRRT (UniProt Q9BXP5) 0.032, SHC1 isoform 6 (UniProt P29353) -0.058, SH3BGRL2 (UniProt Q9UJC5) 0.04, SP1 (UniProt P08047) -0.006, SHCBP1 (UniProt Q8NEM2) -0.013, SH3BP5L (UniProt Q7L8J4) 0.009, SYNRG (UniProt Q9UMZ2) -0.014, STK26 (UniProt Q9P289) -0.026, SMC2 (UniProt O95347) 0.009, SLC11A2 isoform 3 (UniProt P49281) -0.054, SYF2 (UniProt O95926) -0.059, SMC6 (UniProt Q96SB8) -0.013, SLC29A2 (UniProt Q14542) -0.06, SNAP23 (UniProt O00161) 0.004
